# Data: the supplement of paper PMC10849652
# Targets with a hit are over-represented here; the source holds about 7,900 in all. About 0.6% of all pairs of compound and target were hits. A number with no mark means an inactive call.
# Compound: c1cn2cc(-c3ccc4cn[nH]c4c3)nc(Nc3ccc(N4CCOCC4)cc3)c2n1 [entospletinib]
# Assay: log2 fold change, soluble protein after heating vs DMSO (PISA); higher = thermal stabilisation; K562 cells, 10 uM, 30 min; active = over 0.2 and 3.5 SD of the protein, either way, in both replicates (recomputed)
# Procedure, shortened: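 K562 cells at 2×10^6 cells/mL were treated with 10 μM compound for 30 min. Aliquots were heated for 3 min across 48°C-58°C, pooled, and extracted in PBS with 0.5% NP-40 at 4°C; soluble protein was the supernatant after 21,000xg for 90 min. Soluble protein was quantified by TMTpro 16plex LC-MS/MS with channel sums equalised, and reported as log2 fold change in thermal stability against DMSO controls, with values from duplicates.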
# Sequence of UniProt Q9UI12 (Q9UI12 whole entry, looked up): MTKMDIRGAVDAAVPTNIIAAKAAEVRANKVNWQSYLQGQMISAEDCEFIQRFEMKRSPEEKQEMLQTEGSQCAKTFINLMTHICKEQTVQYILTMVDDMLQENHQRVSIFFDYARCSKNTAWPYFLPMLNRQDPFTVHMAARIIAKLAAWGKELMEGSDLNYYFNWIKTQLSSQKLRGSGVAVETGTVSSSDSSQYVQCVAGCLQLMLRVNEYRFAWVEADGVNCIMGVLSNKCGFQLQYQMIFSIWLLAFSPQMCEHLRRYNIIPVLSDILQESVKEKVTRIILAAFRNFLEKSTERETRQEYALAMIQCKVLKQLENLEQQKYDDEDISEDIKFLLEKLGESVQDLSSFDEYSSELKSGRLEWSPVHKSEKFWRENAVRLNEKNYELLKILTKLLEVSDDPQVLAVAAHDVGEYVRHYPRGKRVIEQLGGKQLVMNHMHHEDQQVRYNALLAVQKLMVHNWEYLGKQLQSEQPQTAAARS
# Sequence of UniProt Q9Y4P1 (Q9Y4P1 whole entry, looked up): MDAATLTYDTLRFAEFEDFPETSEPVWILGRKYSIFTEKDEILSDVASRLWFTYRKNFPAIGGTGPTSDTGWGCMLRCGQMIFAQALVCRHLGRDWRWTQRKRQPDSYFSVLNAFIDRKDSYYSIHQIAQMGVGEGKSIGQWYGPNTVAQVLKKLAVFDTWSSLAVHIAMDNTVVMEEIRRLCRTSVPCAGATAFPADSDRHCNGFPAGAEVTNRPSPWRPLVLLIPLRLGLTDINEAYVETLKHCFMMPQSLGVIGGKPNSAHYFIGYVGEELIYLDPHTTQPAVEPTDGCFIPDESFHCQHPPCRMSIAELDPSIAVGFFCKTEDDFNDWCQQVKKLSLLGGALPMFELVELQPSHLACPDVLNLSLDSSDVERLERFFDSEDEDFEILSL
# Sequence of UniProt Q16186 (Q16186 whole entry, looked up): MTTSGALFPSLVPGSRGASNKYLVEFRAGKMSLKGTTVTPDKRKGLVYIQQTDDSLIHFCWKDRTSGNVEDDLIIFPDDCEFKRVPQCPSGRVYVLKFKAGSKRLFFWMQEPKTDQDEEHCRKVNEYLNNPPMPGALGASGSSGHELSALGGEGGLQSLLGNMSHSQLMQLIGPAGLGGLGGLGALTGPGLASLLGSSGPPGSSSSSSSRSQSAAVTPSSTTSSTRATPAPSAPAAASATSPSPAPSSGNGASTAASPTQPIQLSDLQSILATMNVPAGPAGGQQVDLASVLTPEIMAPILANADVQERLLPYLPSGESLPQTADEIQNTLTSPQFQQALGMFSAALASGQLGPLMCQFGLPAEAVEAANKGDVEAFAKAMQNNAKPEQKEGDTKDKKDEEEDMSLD
# Sequence of UniProt Q9ULC5 (Q9ULC5 whole entry, looked up): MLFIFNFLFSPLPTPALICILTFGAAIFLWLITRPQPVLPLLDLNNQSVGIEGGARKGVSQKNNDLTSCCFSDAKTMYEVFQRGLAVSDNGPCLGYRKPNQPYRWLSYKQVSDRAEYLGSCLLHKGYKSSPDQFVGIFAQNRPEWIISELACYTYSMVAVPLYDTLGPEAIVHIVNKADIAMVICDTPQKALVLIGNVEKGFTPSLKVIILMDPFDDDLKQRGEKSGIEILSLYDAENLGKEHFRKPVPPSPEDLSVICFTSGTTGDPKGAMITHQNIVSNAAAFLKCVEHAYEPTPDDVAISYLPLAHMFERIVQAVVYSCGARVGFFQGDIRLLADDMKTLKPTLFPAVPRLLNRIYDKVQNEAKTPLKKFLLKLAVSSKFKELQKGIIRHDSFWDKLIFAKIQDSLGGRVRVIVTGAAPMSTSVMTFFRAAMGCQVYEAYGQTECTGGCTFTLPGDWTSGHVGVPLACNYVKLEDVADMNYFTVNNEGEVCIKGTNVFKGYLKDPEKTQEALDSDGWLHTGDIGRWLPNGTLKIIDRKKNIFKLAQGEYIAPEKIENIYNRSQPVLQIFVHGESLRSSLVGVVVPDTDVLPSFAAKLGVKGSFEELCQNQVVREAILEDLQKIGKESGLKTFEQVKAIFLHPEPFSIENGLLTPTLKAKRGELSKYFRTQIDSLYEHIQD
# Sequence of UniProt Q02252 (Q02252 whole entry, looked up): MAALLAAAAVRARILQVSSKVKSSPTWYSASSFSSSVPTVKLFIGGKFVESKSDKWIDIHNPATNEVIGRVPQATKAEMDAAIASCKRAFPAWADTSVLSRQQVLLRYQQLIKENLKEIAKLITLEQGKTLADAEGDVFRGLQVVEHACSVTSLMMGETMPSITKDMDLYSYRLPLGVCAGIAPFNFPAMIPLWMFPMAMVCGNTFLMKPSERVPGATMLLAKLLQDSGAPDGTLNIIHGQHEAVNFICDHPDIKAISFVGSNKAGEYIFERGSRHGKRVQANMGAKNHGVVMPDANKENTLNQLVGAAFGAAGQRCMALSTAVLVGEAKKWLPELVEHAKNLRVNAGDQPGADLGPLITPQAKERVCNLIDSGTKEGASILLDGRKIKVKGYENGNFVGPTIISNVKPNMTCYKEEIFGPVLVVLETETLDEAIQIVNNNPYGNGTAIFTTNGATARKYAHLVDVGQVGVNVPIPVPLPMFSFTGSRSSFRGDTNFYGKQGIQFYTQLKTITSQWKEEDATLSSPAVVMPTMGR
# Sequence of UniProt Q9BTT0 (Q9BTT0 whole entry, looked up): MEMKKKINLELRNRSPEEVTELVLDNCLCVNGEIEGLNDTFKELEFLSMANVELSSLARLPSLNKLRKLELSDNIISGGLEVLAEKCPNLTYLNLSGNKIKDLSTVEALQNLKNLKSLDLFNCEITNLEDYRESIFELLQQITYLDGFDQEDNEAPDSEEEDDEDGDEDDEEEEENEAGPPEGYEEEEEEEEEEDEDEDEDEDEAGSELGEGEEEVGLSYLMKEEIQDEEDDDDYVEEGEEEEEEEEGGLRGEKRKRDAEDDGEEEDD
# Sequence of UniProt Q9NUQ2 (Q9NUQ2 whole entry, looked up): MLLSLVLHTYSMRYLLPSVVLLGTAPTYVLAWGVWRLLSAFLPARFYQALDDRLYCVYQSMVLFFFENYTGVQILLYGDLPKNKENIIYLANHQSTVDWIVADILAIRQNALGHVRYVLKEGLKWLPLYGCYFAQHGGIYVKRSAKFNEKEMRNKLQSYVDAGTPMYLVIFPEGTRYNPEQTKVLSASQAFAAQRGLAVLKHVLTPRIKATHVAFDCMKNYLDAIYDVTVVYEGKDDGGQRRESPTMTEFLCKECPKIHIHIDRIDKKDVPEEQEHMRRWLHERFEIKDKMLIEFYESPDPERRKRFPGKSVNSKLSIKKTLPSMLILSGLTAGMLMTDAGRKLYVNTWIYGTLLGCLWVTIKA
# Sequence of UniProt Q9NWB6 (Q9NWB6 whole entry, looked up): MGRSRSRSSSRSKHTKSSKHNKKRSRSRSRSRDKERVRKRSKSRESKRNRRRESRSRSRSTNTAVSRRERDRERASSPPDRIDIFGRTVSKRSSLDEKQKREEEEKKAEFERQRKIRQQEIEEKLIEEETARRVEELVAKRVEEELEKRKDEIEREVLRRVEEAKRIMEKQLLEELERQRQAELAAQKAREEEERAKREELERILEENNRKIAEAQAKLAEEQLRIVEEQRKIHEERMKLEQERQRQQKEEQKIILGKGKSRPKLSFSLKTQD
# Sequence of UniProt P33121 (P33121 whole entry, looked up): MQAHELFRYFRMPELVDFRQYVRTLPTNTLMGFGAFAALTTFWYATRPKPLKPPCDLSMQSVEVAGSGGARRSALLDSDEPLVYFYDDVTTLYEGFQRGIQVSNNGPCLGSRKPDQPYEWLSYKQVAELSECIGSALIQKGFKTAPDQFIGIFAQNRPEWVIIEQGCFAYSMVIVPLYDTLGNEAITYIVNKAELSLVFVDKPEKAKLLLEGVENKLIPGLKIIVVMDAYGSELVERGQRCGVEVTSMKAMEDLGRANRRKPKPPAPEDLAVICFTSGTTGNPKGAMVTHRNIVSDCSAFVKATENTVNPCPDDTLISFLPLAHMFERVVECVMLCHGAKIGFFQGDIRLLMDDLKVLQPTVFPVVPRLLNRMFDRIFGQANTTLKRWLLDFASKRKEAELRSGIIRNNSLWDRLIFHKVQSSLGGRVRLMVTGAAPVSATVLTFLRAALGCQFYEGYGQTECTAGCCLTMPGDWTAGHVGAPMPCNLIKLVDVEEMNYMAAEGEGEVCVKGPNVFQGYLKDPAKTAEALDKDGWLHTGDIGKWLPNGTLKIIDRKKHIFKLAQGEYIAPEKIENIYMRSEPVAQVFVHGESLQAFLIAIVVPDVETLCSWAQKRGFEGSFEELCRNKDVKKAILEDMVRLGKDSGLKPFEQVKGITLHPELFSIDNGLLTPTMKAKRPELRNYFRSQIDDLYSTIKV
# Sequence of UniProt P08758 (P08758 whole entry, looked up): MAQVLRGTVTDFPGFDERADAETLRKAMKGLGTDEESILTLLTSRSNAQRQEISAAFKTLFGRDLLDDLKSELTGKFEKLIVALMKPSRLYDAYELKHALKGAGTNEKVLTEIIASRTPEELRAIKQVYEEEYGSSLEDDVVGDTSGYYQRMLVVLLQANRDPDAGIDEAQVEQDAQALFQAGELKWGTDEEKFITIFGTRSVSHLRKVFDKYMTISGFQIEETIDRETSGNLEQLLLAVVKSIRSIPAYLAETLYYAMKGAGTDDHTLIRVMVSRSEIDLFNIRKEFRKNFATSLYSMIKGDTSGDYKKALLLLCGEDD
# Sequence of UniProt Q96BI3 (Q96BI3 whole entry, looked up): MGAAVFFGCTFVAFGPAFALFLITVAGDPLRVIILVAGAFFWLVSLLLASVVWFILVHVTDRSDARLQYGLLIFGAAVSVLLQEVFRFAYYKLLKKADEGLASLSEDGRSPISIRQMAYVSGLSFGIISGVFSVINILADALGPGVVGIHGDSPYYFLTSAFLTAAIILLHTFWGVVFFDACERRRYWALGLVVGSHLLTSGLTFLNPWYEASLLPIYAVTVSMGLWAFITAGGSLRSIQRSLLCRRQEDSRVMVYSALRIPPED
# Sequence of UniProt Q9UHQ4 (Q9UHQ4 whole entry, looked up): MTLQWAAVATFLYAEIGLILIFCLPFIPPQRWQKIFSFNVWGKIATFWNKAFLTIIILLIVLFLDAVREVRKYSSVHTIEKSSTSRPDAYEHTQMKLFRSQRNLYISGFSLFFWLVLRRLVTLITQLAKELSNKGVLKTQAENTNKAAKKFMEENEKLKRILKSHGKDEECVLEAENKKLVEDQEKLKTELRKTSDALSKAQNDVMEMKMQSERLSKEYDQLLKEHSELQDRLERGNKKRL
row,Target,log2 fold change
1,ANKZF1 (UniProt Q9H8Y5),0.006
2,ACSL5 isoform 3 (UniProt Q9ULC5),-0.021
3,AGRN (UniProt O00468),0.018
4,BST2 (UniProt Q10589),-0.009
5,ARGLU1 (UniProt Q9NWB6),-0.013
6,BZW1 isoform 3 (UniProt Q7L1Q6),0.03
7,ARRDC1 (UniProt Q8N5I2),-0.014
8,ASNS (UniProt P08243),0.004
9,APH1A (UniProt Q96BI3),-0.084
10,ARHGAP25 isoform 4 (UniProt P42331),0.073
11,ANXA5 (UniProt P08758),0.016
12,ADD1 isoform 3 (UniProt P35611),0.007
13,AGPAT1 (UniProt Q99943),-0.037
14,AGPAT5 (UniProt Q9NUQ2),0.114
15,ANP32E (UniProt Q9BTT0),0
16,ADAMTS5 (UniProt Q9UNA0),-0.145
17,ALDH6A1 (UniProt Q02252),-0.028
18,ATP1B3 (UniProt P54709),-0.031
19,ATP11A (UniProt P98196),0.158

row,Target,log2 fold change
1,ATP2A3 isoform 2 (UniProt Q93084),-0.036
2,ACTR1B (UniProt P42025),0.01
3,ACADM isoform 2 (UniProt P11310),-0.001
4,BCAP29 isoform 2 (UniProt Q9UHQ4),-0.005
5,ARL1 (UniProt P40616),-0.139
6,ALG11 (UniProt Q2TAA5),-0.005
7,APAF1 (UniProt O14727),-0.099
8,ARF4 (UniProt P18085),-0.088
9,AK6 (UniProt Q9Y3D8),-0.048
10,BMP2K (UniProt Q9NSY1),0.157
11,ACSL1 (UniProt P33121),-0.006
12,ACOX3 (UniProt O15254),0.056
13,ADRM1 (UniProt Q16186),-0.079
14,ATP6V1H (UniProt Q9UI12),0.004
15,ATG4B isoform 2 (UniProt Q9Y4P1),0.11
16,ALG3 (UniProt Q92685),0.049
17,AFDN isoform 5 (UniProt P55196),-0.041
18,ATAD3A isoform 2 (UniProt Q9NVI7),0.024
19,ALDH9A1 (UniProt P49189),0.066
